Values joined by “and” are separate entries in the source; they are usually repeats but may differ in a detail not shown here. Equal values may be shown once. Records with an inconclusive call do not appear. Active and inactive are the calls of the source. How the source made its calls: active means hit-call score of the fitted dose curve at least 0.9, where 1 is the maximum; inconclusive means response in the unintended direction; inactive means score below 0.9.
These molecules were tested against Cellular tumor antigen p53 (Homo sapiens) (UniProt P04637) (assay: TOX21_p53_BLA_p5_ratio: Tox21 HCT-116 p53 Agonism Beta-lactamase Assay, Ratio, Phase 5 (AID 2283599)).
Chain of Cellular tumor antigen p53 (Homo sapiens) (P04637 whole entry, looked up, the tested form may be a part): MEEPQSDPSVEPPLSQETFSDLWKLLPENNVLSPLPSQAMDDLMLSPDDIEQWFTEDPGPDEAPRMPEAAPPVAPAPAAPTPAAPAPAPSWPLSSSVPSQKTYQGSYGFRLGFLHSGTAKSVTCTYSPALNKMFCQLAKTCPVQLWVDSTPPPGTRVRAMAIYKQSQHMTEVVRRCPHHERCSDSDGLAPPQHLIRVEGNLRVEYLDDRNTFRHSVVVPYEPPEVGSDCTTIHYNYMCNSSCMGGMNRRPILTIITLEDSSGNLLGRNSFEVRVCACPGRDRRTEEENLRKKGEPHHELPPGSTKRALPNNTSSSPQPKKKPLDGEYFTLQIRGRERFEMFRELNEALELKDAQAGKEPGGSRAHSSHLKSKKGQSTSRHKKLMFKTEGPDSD
Description: TOX21_p53_BLA_p5 is a cell-based, single-readout assay that uses HCT116, a human intestinal cell line, […] in a 1536-well plate.TOX21_p53_BLA_p5_ratio is an assay readout measuring reporter gene via receptor activity and designed using inducible reporter (beta lactamase induction) detected with GAL4 b-lactamase reporter gene. The signal is derived from the ratio of cleaved (ch2) to uncleaved (ch1) reporter gene substrate used as the measure of target activity.Data from the assay component TOX21_p53_BLA_p5_ratio was analyzed into 1 assay endpoint. This assay endpoint, TOX21_p53_BLA_p5_ratio, was analyzed in the positive analysis fitting direction relative to DMSO as the negative control and baseline of activity. Using a type of inducible reporter, gain-of-signal activity can be used to understand changes in the reporter gene as they relate to the gene TP53. Furthermore, this assay endpoint can be referred to as a primary readout, because this assay has produced multiple assay endpoints and this ratio serves a reporter gene function to understand target activity. To generalize the intended target to other relatable targets, this assay endpoint is annotated to the DNA binding intended target family, where the subfamily is tumor suppressor.
Thawing Method: Place 14 mL of pre-warmed thaw medium into a 15 mL of conical tub. Remove the vial of cells to be thawed from liquid nitrogen and thaw rapidly by placing at 37C in a water bath with gentle agitation for 1-2 minutes. Decontaminate the vial by wiping with 70% ethanol before opening in a biological safety cabinet. Transfer the vial contents drop-wise into 14 mL of thaw medium in a sterile 15-mL conical tub. Centrifuge cells at 900 rpm for 4 minutes and resuspend in thaw medium. Transfer contents to the T75 tissue culture flask containing Thaw Medium and place flask in a humidified 37C/5% CO2 incubator. Switch to growth medium at first passage.Propagation Method: Aspirate medium, rinse once in DPBS, add 0.25% Trypsin/EDTA and swirl to coat the cell evenly. Add an equal volume of Growth Medium to inactivate Trypsin after 2-3 minutes incubation at 37C. Centrifuge cells at 900 rpm for 4 minutes and resuspend in growth medium. Cell should be passage or fed at least twice a week.Assay Protocol: Harvest cells from culture in growth medium and resuspend in assay medium. 2.2 Dispense 4000 cells/5 uL/well into 1536-well black/clear bottom plates using a Multidrop dispenser. After the cells were incubated at 37C for 5 hours, 23 nL of compounds dissolved in DMSO were transferred to the assay plate by a PinTool resulting in a 217-fold dilution. Incubate the plates for 16 hours at 37C, 5% CO2. Add 1 uL of 6X LiveBLAzer FRET B/G (CCF4-AM) Substrate Mixture to each well using a BioRAPTR dispenser and incubate the plates at room temperature for 2 hours. Measure fluorescence intensity at 460 and 530 nm emission and 405 nm excitation by an Envision detector. Data is expressed as the ratio of 460nm/530nm emissions. Add 4 uL of Cell-titer Glo to each well using BioRAPTR and incubate the plates at room temperature for 2 hours. Measure fluorescence intensity by a VewLux plate reader.

| Compound | outcome | AC50 |
| --- | --- | --- |
| CCCCOC(=O)COC(=O)c1ccccc1C(=O)OCCCC | inactive | – |
| CC1(C)[C@H](C(=O)O[C@H](C#N)c2cccc(Oc3ccccc3)c2)[C@@H]1/C=C(\Cl)C(F)(F)F | inactive | – |
| C#C[C@]1(O)CC[C@H]2[C@@H]3CCC4=CC(=O)CC[C@]4(C)[C@H]3CC[C@@]21C | inactive | – |
| c1ccc(-c2cccc(-c3ccccc3)c2)cc1 | inactive | – |
| O=[N+]([O-])c1ccc(Nc2ccccc2)cc1 | – | 52.5 µM (active) and 84.9 µM (active) |
| O=CCCl | inactive | – |
| CC(C)(c1ccccc1)c1cc(-n2nc3ccccc3n2)c(O)c(C(C)(C)c2ccccc2)c1 | inactive | – |
| CC(c1ccc(O)cc1)c1ccc(O)cc1 | inactive | – |
| O=C(CCl)Nc1ccccc1 | inactive | – |
| O=c1oc2ccccc2c(O)c1C(CC(O)c1ccc(-c2ccc(Br)cc2)cc1)c1ccccc1 (stereo not given) | – | 27.2 µM (active) and 14.3 µM (active) |
| CC(C)CC(C)(c1ccc(O)cc1)c1ccc(O)cc1 | – | 84.6 µM (active) and 86.8 µM (active) |
| O=S1(=O)OC(c2cc(Br)c(O)c(Br)c2)(c2cc(Br)c(O)c(Br)c2)c2ccccc21 | inactive | – |
| O=S(=O)(c1ccc(Cl)cc1)c1cc(Cl)c(Cl)cc1Cl | inactive | – |
| C=CCN=C=S | inactive | – |
| O=[N+]([O-])c1c2ccccc2cc2ccccc12 | inactive | – |
| CC(C)[C@H](C(=O)OC(C#N)c1cccc(Oc2ccccc2)c1)c1ccc(OC(F)F)cc1 (stereo not given in full) | inactive | – |
| C=CCCl | inactive | – |
| CCCCCCCCCCCCCCC(Br)C(=O)O (stereo not given) | – | 70.6 µM (active) |
| COP(=S)(OC)Oc1cc(Cl)c(I)cc1Cl | inactive | – |
| ClCCCCl | inactive | – |

| Compound | outcome | AC50 |
| --- | --- | --- |
| N#Cc1ccc(Cl)cc1 | inactive | – |
| O=C(CCl)NCO | inactive | – |
| Clc1ccc(C(Cl)(Cl)Cl)cn1 | inactive | – |
| CCCCC(CC)C(=O)Cl (stereo not given) | inactive | – |
| O=[N+]([O-])c1ccccc1O | inactive | – |
| CC(C)(C)c1cc([N+](=O)[O-])cc(C(C)(C)C)c1O | inactive | – |
| O=C1C[C@@H]2OCC=C3CN4CC[C@]56c7ccccc7N1[C@H]5[C@H]2[C@H]3C[C@H]46 | inactive | – |
| O=C(NC(=O)c1c(F)cccc1F)Nc1cc(Cl)c(OC(F)(F)C(F)C(F)(F)F)cc1Cl (stereo not given) | inactive | – |
| CCCCCCCCCCCCBr | inactive | – |
| C=C(C)C(=O)OCC(CC)CCCC (stereo not given) | inactive | – |
| C[CH2][Hg][S]c1ccccc1C(=O)O | – | 350 nM (active) and 3 µM (active) |
| Nc1cccnc1 | inactive | – |
| O=C(CBr)c1ccc(O)cc1 | inactive | – |
| C=C(C)[C@@H]1CC=C(C=O)CC1 | inactive | – |
| CCOc1cc(C=O)ccc1O | inactive | – |
| O=C=Nc1ccc(Cl)cc1 | inactive | – |
| CS(=O)(=O)c1ccc(C(=O)C2C(=O)CCCC2=O)c(Cl)c1COCC(F)(F)F | inactive | – |
| Cc1cc(C(F)(C(F)(F)F)C(F)(F)F)ccc1NC(=O)c1cccc(I)c1C(=O)NC(C)(C)CS(C)(=O)=O | inactive | – |
| CCOP(=S)(OCC)OP(=S)(OCC)OCC | inactive | – |
| O=[N+]([O-])c1ccc(Cl)c([N+](=O)[O-])c1 | – | 32.3 µM (active) and 74.9 µM (active) |

From PubChem BioAssay (EPA / NIEHS)
